Source: PubChem (National Center for Advancing Translational Sciences (NCATS))
Most compounds without a hit are left out; they make up all but 3.8% or so of the library.
HT1080NT lethal: qHTS for induction of synthetic lethality in tumor cells producing 2HG: qHTS for the HT-1080-NT fibrosarcoma cell line; HT-1080-NT fibrosarcoma viability, CellTiter-Glo ATP luminescence, 48 h; Potency, µM (highest dose often 46.1 µM), for the others: top-dose activity, negative = less viability, usual class: cytotoxic; 360,000 compounds, 1.6% hits;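 also: NT is the 2HG producing partner of a matched IDH1 knockdown line; 0% = DMSO-treated cells and -100% = media-only wells without cells; nearly all actives have a fitted effect of over 55% in size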
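Read-out is CellTiter-Glo luminescence after 10 minutes at room temperature, following 48 hours' compound treatment of HT-1080-NT cells (750 cells/well, RPMI, 5% FBS, 37 degrees C).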
TGFb inhibitor: qHTS for Inhibitors of TGF-b | HepG2 CAGA-GFP TGF-b/SMAD3 reporter, GFP fluorescence, 18 h; TGF-beta stimulated, 500 pg/mL final | Potency, µM (doses to about 46.1 µM), for inactives: at the highest dose activity, negative = inhibition, hits mostly inhibitors | 410,000 compounds, 1.2% hits; also: % is scaled to controls: 0 for no effect and ±100 for the full control effect; nearly all actives have a fitted effect of over 65% in size
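GFP signal (ex488/em500-530) from TGF-beta-stimulated HEPG2 CAGA-GFP cells, 500 pg/mL final, 18 h at 37 degrees C in DMEM plus 1% FBS, normalized to unstimulated and DMSO-stimulated controls.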
HT1080 IDH1KD tx: qHTS for induction of synthetic lethality in tumor cells producing 2HG: qHTS for the HT-1080-IDH1KD cell line; Potency, µM (series often up to 46.1 µM), for the others: at the highest dose activity, negative = toxicity, most hits filed as cytotoxic; 360,000 compounds, 2% hits; AID 686971, 2013; HT-1080 IDH1 knockdown viability, ATP luminescence, 48 h;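 also: 0% = DMSO wells and -100% = cell-free medium wells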
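IDH1KD HT-1080 cells, 750/well, RPMI + 5% FBS; compound pinned after 2 h settling; 48 h, 37 °C; CellTiter-Glo luminescence; % activity normalised to DMSO and no-cell wells; curves fitted, classed by r2 and efficacy.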
ATXN viability: Viability Counterscreen for Primary qHTS for Inhibitors of ATXN expression | S2 cells (HEK-293 line with an ATXN2-luciferase reporter) viability, CellTiter-Fluor protease fluorescence, 24 h | Potency, µM (doses to about 56.7 µM), most hits filed as cytotoxic | 400,000 compounds, 0.49% hits; also: nearly all actives have a fitted effect of over 40% in size
ATXN2 expr inh: Primary qHTS for Inhibitors of ATXN expression | HEK-293 ATXN2-luciferase reporter, luminescence, 24 h | AID 1745845, 2022 | Potency, µM (top dose mostly 57 µM), for inactives: at the highest dose activity change, negative = inhibition, hits mostly inhibitors | 360,000 compounds, 0.72% hits; also: % is scaled to controls: 0 for no effect and ±100 for the full control effect; nearly all actives have a fitted effect of over 55% in size
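ATXN2-luciferase reporter cells (luciferase flanked by upstream and downstream ATXN2 gene portions) were treated 24 h at 37 °C with compounds at up to 57 uM. SteadyGlo luminescence gave expression; GF-AFC fluorescence gave viability.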
HepG2 tox: qHTS for Inhibitors of TGF-b: Cytotox Counterscreen. HepG2 CAGA-GFP viability, ATP luminescence, 18 h. Potency, µM (top dose mostly 46.1 µM), for inactives: at the highest dose activity change, negative = cytotoxicity, hits mostly cytotoxic. 410,000 compounds, 0.76% hits. AID 588856, 2011
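CellTiter-Glo luminescence gave cytotoxicity after 18 hours at 37 degrees C. The cells were HepG2 CAGA-GFP in 1% FBS DMEM, stimulated with 500 pg/mL TGF-beta after compound addition. %Activity was normalised to no-cell wells (complete cell-killing) and DMSO (no toxicity), and curves were fitted and classified.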
Starred values were filed as active, the others as inactive; i = inactive; ? = inconclusive; . = no result given; [ ] = remark or other dose. Calls follow the shape of the dose curve; as a rule, active = well fitted curve in the direction sought with a large enough effect; inconclusive = small, poorly fitted or top-dose-only effect, or another doubt; inactive = no such curve, though single readings can be large; an effect the other way counts as inactive or inconclusive. Potency is read from the fitted curve at half-maximal effect.

SMILES	HT1080NT lethal	TGFb inhibitor	HT1080 IDH1KD tx	ATXN viability	ATXN2 expr inh	HepG2 tox
C=C1C=C(C)n2ncc(C(=O)Nc3cccc(C(=O)Nc4cccc(C(F)(F)F)c4)c3)c2N1	.	10.8%	.	.	.	7.6%
Cc1ccnc(NC(=O)c2ccc([N+](=O)[O-])o2)c1	?	?	-24.0%	i	45.8%	-63.2%
Cc1c(CCNC(=O)C(C)(C)C)sc2nc(-c3ccc(F)cc3)nn12	.	.	.	.	.	-14.0%
O=C(N/N=C/c1ccc([N+](=O)[O-])o1)c1ccc(NS(=O)(=O)c2cccs2)cc1	?	?	23.1µM*	?	?	-22.4%
Cc1ccc(S(=O)(=O)N[C@@H](Cc2ccccc2)C(=O)CCl)cc1	?	?	16.4µM*	31.6µM*	?	-94.3%
CN(C(=O)Cn1c(=O)n(CCC(=O)NCc2ccc3c(c2)OCO3)c(=O)c2sccc21)c1ccccc1	.	-7.4%	.	.	.	-21.7%
Cc1cccc(Cn2nnc3c2C(=O)c2ccccc2C3=O)c1	?	3.16µM*	?	.	.	-57.5%
CCCCCCNC(=O)CC(c1ccccc1)c1cc(Br)ccc1O (stereo not drawn)	?	12.6µM*	?	i	?	12.6µM*
COc1ccc(C(C(=O)NC2CCCCC2)N(C(=O)CCl)c2ccc(OC)cc2)cc1 (stereo not drawn)	1.64µM*	?	1.16µM*	3.98µM*	3.55µM*	-22.6%
Clc1cc2cccnc2c2ccccc12	7.7%	-1.1%	10.7%	i	7.1%	12.4%
C[n+]1c(/C=C/c2ccnc3ccccc23)cc(/C=C/c2ccnc3ccccc23)c2ccccc21	.	?	.	.	.	-46.9%
CCc1cccc(CC)c1NC(=O)C(CC)n1nc(C)n2c(cc3cc(C)ccc32)c1=O (stereo not drawn)	.	-11.6%	.	i	14.7%	-2.3%
Cc1ccc(/C=C/C(=O)N2CCN(S(=O)(=O)c3ccc(C)c(C)c3)CC2)o1	?	10µM*	?	i	-18.8%	-20.8%
Cc1nc2ccccc2c(N)c1C(=O)/C=C/c1ccccc1	?	?	11.6µM*	?	?	-62.8%
C/C(=N/NC(=O)COc1cc(C)ccc1C(C)C)C(=O)O	?	-9.3%	6.51µM*	?	16.0%	-2.9%
c1cc(SC2CCCCC2)cc(-c2nc3cnccn3c2NC2CCCCC2)c1	?	-16.6%	?	.	?	15.8µM*
OCCN1CCN(c2ncnc3sc(-c4ccccc4)cc23)CC1	18.4µM*	-3.6%	?	i	-13.8%	-4.0%
COc1ccc2c(c1)CC[C@H]1[C@@H]2CC[C@]2(C)[C@@H](NCCCCCCN3C(=O)C=CC3=O)CC[C@H]12	.	.	.	.	39.7%	.
C[C@H](CO)N1C[C@H](C)[C@@H](CN(C)C(=O)Nc2ccc(C(F)(F)F)cc2)Oc2c(NC(=O)Nc3ccccc3)cccc2C1=O	?	?	-23.1%	.	?	-43.7%
O=C(Nc1cccnc1)c1ccc(COc2ccccc2Cl)o1	?	-2.1%	20.6µM*	i	-16.1%	-39.3%
Cc1[nH]nc(C(=O)NN=Cc2ccccc2Cl)c1N=NN(C)C	20.6µM*	10µM*	23.1µM*	?	0.2%	20µM*
COc1ccc(CCn2c(C)cc(C(=O)CSc3nc(N)cc(=O)[nH]3)c2C)cc1	?	-10.5%	-23.5%	i	?	-31.5%
CCN(CC)c1ccc(NC(=O)c2ccc3c(c2)c(C)c(C)n3C)cc1	18.4µM*	-22.1%	?	i	-37.1%	-3.2%
Cc1c(C#N)c(NC(=O)COC(=O)c2cc(Cl)c3c(c2)OCCCO3)n(Cc2ccco2)c1C	.	20.8%	.	.	.	4.5%
CN(c1ccccc1)S(=O)(=O)c1cccc(NC(=O)c2cc(=O)c3ccccc3o2)c1	-19.7%	6.7%	-26.4%	?	12.6µM*	-6.9%
SMILES	HT1080NT lethal	TGFb inhibitor	HT1080 IDH1KD tx	ATXN viability	ATXN2 expr inh	HepG2 tox
CC(C)c1cc(C(=O)NCCc2cccs2)c(N)s1	-7.6%	.	0.2%	.	.	.
COc1cccc(NC(=O)C2(C)CCN2Cc2cccc(OC)c2F)c1 (stereo not drawn)	-18.3%	-3.6%	?	?	10.0%	-27.7%
CCC(=O)OCC(=O)[C@@]1(OC(=O)CC)[C@H](C)C[C@H]2[C@@H]3CCC4=CC(=O)C=C[C@]4(C)[C@@]3(F)[C@@H](O)C[C@@]21C	.	.	.	i	.	.
COc1ccc(/C=C\c2onc(C)c2S(=O)(=O)N2CCC(C(=O)Nc3ccc(C)c(F)c3)CC2)cc1	.	11.2µM*	.	.	.	-15.0%
O=S(=O)(NCC(c1ccccc1)N1CCNCC1)c1ccc(Cl)cc1 (stereo not drawn)	?	12.6µM*	-16.8%	?	?	-101.0%
Cc1cc(-n2c(SCc3ccccc3F)nc3n[nH]c(C)c3c2=N)ccc1Cl	?	-21.4%	20.6µM*	i	-18.4%	-28.4%
CCC1CN(Cc2ccc(COC)o2)Cc2cc(OC)ccc2O1 (stereo not drawn)	.	.	.	i	.	.
C[C@@H]1[C@H](c2ccccc2)OCCS(=O)(=O)N1Cc1ccccc1Br	.	?	.	.	.	6.8%
CCC(=O)OCC(=O)N=c1sccn1Cc1ccc(C)cc1	-0.3%	-1.2%	1.2%	i	14.2%	-4.9%
COc1ccc(CN(C)C(=O)CCl)cc1	?	10.7%	?	?	.	-12.8%
N=c1n(Cc2ccccc2)c2ccccc2n1CC(O)COc1ccc(Cl)cc1Cl (stereo not drawn)	29.1µM*	?	11.6µM*	.	-15.7%[11.3 µM]	11.2µM*
NC(=O)c1c(NC(=O)c2noc3c2CCCC3)sc2c1CCCC2	.	-1.0%	.	.	.	3.7%
COc1cccc(CNc2nc(NCC3CC3)nc3ccsc23)c1OC	23.1µM*	?	11.6µM*	15.8µM*	0.0%	-46.8%
CCN(CC)S(=O)(=O)c1ccc2c(c1)C(=NO)c1cc(S(=O)(=O)N(CC)CC)ccc1-2	18.4µM*	?	7.31µM*	?	?	-54.7%
CS(=O)(=O)c1ccc(Nc2nc(C(N)Cc3ccc(Cl)cc3)cs2)cc1 (stereo not drawn)	14.6µM*	?	?	i	?	-33.0%
CN(C)CC/C=C1\c2ccc(F)cc2Sc2cc(F)c(Cl)cc21	?	?	?	?	.	17.8µM*
COc1ccc(C2/C=C\CN(C(=O)c3ccccc3)C(C)C(=O)N2Cc2ccc(F)cc2)cc1 (stereo not drawn)	.	-24.5%	.	.	.	-14.2%
CCc1nc(N2CCN(C(=O)CCl)CC2)c2c3c(sc2n1)CC(C)CC3 (stereo not drawn)	20.6µM*	?	20.6µM*	.	-20.6%	17.8µM*
COc1ccc(C(=O)N2CCN(Cc3ccccc3)CC2)cc1[N+](=O)[O-]	1.1%	-13.9%	-3.1%	i	.	-17.8%
CCOc1ccccc1Nc1sc(C(=O)c2ccc(Cl)cc2)c(N)c1C(=O)NCCc1ccccc1	.	-19.5%	.	i	10.9%	-19.5%
CCOC(=O)CSc1nnc(-c2ccccc2NC(=O)c2ccccc2)o1	11.5%	-0.1%	-2.7%[9.24 µM]	i	-13.3%	3.8%
CC(O)(COc1ccccc1)c1ccc2c(c1)CN(Cc1cccnc1)CCO2 (stereo not drawn)	.	.	.	i	.	.
CC(=O)N1CCCC(C(=O)c2ccc(Oc3ccccc3)cc2)C1 (stereo not drawn)	23.1µM*	-19.8%	16.4µM*	i	-10.3%	-15.2%
